Screening data from PubChem BioAssay.
Hits are enriched below; roughly 11% of the tested compounds scored in any of these assays.
PNC inhibitor: High Content Assay for Compounds that inhibit the Assembly of the Perinucleolar Compartment | actives 3.1% (n = 140,000) | activity change (PNC), negative = inhibition, % at 10 µM | PC3M PTB-GFP, PNC prevalence imaging, 16 h; hits give low values;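 active = readout at or below -70, meaning at least 70% loss of cells showing the perinucleolar compartment, a nuclear body marking cancer cells; inconclusive = readout between -30 and a set limit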
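Compounds are pinned in duplicate onto adhered PC3M cells stably expressing GFP-tagged PTB and incubated 16 h at 37 C. Cells are then fixed, nuclei stained with Hoechst, and PNC-positive cells counted.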
ALDH1A1 block: qHTS Assay for Inhibitors of Aldehyde Dehydrogenase 1 (ALDH1A1). Aldehyde dehydrogenase 1A1 (Homo sapiens), P00352. Purified ALDH1A1, NADH fluorescence, propionaldehyde substrate. Potency, µM (series often up to 75.3 µM), hits mostly inhibitors. actives 7.3% (n = 220,000)
Target sequence (P00352 whole entry, looked up): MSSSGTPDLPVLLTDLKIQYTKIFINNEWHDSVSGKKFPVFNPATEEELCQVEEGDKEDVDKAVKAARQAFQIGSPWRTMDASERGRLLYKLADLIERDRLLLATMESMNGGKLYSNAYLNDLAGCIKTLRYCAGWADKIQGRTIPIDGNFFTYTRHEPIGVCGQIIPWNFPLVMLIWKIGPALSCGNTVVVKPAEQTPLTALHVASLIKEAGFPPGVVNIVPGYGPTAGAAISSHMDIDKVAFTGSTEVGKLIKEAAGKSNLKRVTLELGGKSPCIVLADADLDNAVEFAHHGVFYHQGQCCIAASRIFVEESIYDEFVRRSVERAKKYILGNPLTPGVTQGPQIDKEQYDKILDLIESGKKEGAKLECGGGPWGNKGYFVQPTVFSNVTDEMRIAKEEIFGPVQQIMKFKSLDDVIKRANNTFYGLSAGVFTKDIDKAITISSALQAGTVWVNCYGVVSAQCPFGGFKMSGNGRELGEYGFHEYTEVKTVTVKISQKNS
IMPase cell inh: qHTS Assay for Identifying the Cell-Membrane Permeable IMPase Inhibitors; CHO-M1 cells, IP1 accumulation, HTRF TR-FRET ratio; 120,000 tested, under 10 active; inhibition (IP1 accumulation), % at 46.1 µM; active = well fitted curve in the direction sought with a large enough effect in the signal ratio, not every such curve was filed as active; inconclusive = small, poorly fitted or top-dose-only effect, or a change in a side signal; inactive = no such curve, though single readings can be large or run the other way; the % refers to the signal ratio;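 note: cells stimulated with carbachol in lithium chloride buffer; higher means more IMPase inhibition seen as more IP1 and lower FRET ratio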
Target sequence (P97697 whole entry, looked up): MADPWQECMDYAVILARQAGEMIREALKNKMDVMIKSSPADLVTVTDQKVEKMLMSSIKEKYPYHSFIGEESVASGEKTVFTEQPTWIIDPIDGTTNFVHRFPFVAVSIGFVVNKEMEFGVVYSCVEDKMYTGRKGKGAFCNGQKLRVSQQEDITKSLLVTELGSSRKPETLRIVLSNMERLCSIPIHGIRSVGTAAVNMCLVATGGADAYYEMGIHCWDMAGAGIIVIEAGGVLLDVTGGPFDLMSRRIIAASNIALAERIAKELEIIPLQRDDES
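Elevated IP1 in lysates lowers TR-FRET signal (665/620 ratio and 620 channel reported). Cells were CHO-M1, given carbachol (50 uM as added) plus 50mM LiCl, pH 7.4, 30 min, 37C; compounds titrated up to 46 uM; AC50 by Hill equation.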
IMPase Li cell: qHTS Assay for Identifying the Cell-Membrane Permeable IMPase Inhibitors: Potentiation with Lithium | CHO-M1 cells, IP1 TR-FRET (IP-One), carbachol + lithium | Potency, µM (titrated, usually from 59.4 µM), hits mostly inhibitors | actives 0.35% (n = 210,000); active = well fitted curve in the direction sought with a large enough effect; inconclusive = small, poorly fitted or top-dose-only effect, or another doubt; inactive = no such curve, though single readings can be large; an effect the other way counts as inactive or inconclusive;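 note: IP1 builds up when IMPase is blocked and the TR-FRET signal falls; nearly all actives have a fitted effect of over 50% in size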
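Lithium-sensitised IP1 accumulation assay; M1-expressing CHO cells treated 30 min at 37C with compound. Competitive antibody detection by time-resolved FRET followed a 10 min room-temperature lysis step.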
ALOX12 inhib: qHTS Assay for Inhibitors of 12-hLO (12-human lipoxygenase) | actives 0.12% (n = 150,000) | Potency, µM (doses to about 57.1 µM), usual class: inhibitors | Polyunsaturated fatty acid lipoxygenase ALOX12 (Homo sapiens), P18054 | purified 12-hLO, xylenol orange hydroperoxide absorbance; active = well fitted curve in the direction sought with a large enough effect; inconclusive = small, poorly fitted or top-dose-only effect, or another doubt; inactive = no such curve, though single readings can be large; an effect the other way counts as inactive or inconclusive; note: nearly all actives have a fitted effect of over 55% in size
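Purified human 12hLO (150 nM final) was preincubated with compounds for 15 min at room temperature in 25 mM Hepes pH 7.0, 0.01% Triton X-100, then reacted with 40 uM arachidonic acid for 30 min. Hydroperoxide was detected with ferrous iron/xylenol orange.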
HPGD block: qHTS Assay for Inhibitors of HPGD (15-Hydroxyprostaglandin Dehydrogenase). 15-hydroxyprostaglandin dehydrogenase [NAD(+)] (Homo sapiens), P15428. purified HPGD, NADH fluorescence kinetic, PGE2 substrate. Potency, µM, most hits filed as inhibitors. actives 4.3% (n = 150,000)
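NADH formation kinetics: reaction with 30 uM PGE2 and 1 mM NAD+ (final), 20 nM enzyme, Tris-HCl pH 8 with Tween 20, after 15 min compound preincubation at room temperature. Fluorescence change, last versus first of five reads.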
Of the large screens only hits and unclear results are named; the others gave an inactive call; ! = a repeat was not active. Unless noted, calls come from the whole dose curve; as a rule, active = well fitted inhibition curve with a large enough effect (not every such curve was filed as active); inconclusive = small, poorly fitted or top-dose-only effect, or another doubt; inactive = no such curve, though single readings can be large or run the other way.

N#CCCn1c(=O)cnc2cnc(N3CCOCC3)nc21	ALDH1A1 block inconclusive, HPGD block inconclusive (no result: PNC inhibitor, IMPase cell inh)
Cc1ccc2oc(-c3ccc(Cl)c(NC(=O)c4ccc(OC(C)C)cc4)c3)nc2c1	none (no result: PNC inhibitor, ALDH1A1 block, IMPase Li cell, ALOX12 inhib, HPGD block)
O=C(CSc1cccc[n+]1[O-])Nc1c(Br)cc([N+](=O)[O-])cc1Br	none (no result: PNC inhibitor, IMPase cell inh, ALOX12 inhib, HPGD block)
CCCCOc1ccc(/C(O)=C2/C(=O)C(=O)N(CCN(C)C)C2c2ccc(O)c(OC)c2)cc1 (centres undefined)	none
O=c1c2ccccc2sc2nc(C3CCCCC3)n(Cc3ccco3)c(=O)c12	ALDH1A1 block 1.41µM, ALOX12 inhib inconclusive, HPGD block 15.8µM
COC(=O)NNC(=S)Nc1cc(OC)ccc1OC	ALDH1A1 block 25µM, HPGD block inconclusive
C/C(=N\NC(=S)NCCc1ccccc1)c1ccc(C)cc1	ALOX12 inhib 14µM
CC(=O)c1ccc(C2C=CC(Oc3ccc(F)cc3C)C(CO)O2)cc1 (centres undefined)	none (no result: PNC inhibitor, IMPase cell inh, IMPase Li cell, ALOX12 inhib, HPGD block)
Cc1ccc(C(C(=O)NC2CCCC2)N(Cc2ccc(F)cc2)C(=O)c2csnn2)o1 (centres undefined)	PNC inhibitor inconclusive, ALDH1A1 block 14.1µM
CCn1c(C)c(C(C)=O)c(N2CCN(c3cccc(Cl)c3)CC2)nc1=S	ALDH1A1 block 14.1µM, HPGD block inconclusive
O=c1c2[nH]c3ccccc3c2ncn1C1CCCCC1	ALDH1A1 block inconclusive
COc1ccc(C(c2c(O)nc(SC)n(C)c2=O)c2c(O)nc(SC)n(C)c2=O)cc1O	PNC inhibitor inconclusive, ALDH1A1 block 14µM (no result: IMPase cell inh)
O=C1CC(c2ccccc2)c2ccccc21 (centres undefined)	none (no result: PNC inhibitor, IMPase cell inh, ALOX12 inhib, HPGD block)
COC(=O)c1ccc(OCCOc2ccccc2)cc1	none
O=C(c1csnn1)N1CCC[C@@]2(CCN(c3ncccn3)C2)C1	none (no result: PNC inhibitor, IMPase cell inh)
Cc1cc(C)c(S(=O)(=O)Nc2ccc3c(c2)CCC3)c(C)c1	PNC inhibitor -89 (no result: IMPase cell inh)
CCOC(=O)C(CC)Sc1ncnc2nc[nH]c12 (centres undefined)	PNC inhibitor -100
Cc1n[nH]c(=O)nc1NCC1CCCO1 (centres undefined)	ALDH1A1 block inconclusive, HPGD block 28.2µM
Cn1c(/C(C#N)=C(\O)COc2ccc3ccccc3c2)nc2ccccc21	PNC inhibitor inconclusive, ALDH1A1 block inconclusive, IMPase Li cell 7.08µM, HPGD block inconclusive
CCOC(=O)OCC1OC(C#Cc2ccccc2)C=CC1OC(=O)OCC (centres undefined)	ALDH1A1 block 3.55µM (no result: PNC inhibitor, IMPase cell inh, IMPase Li cell, ALOX12 inhib, HPGD block)
O=C(CN1CCCCCC1)Nc1ccc(F)c(F)c1	ALDH1A1 block 22µM
OB(O)c1ccc(Br)cc1	none (no result: PNC inhibitor, IMPase cell inh)
COc1ccc(CCNC(=O)C2CCC(CNS(=O)(=O)c3ccc(F)cc3)CC2)cc1OC (centres undefined)	ALDH1A1 block inconclusive (no result: PNC inhibitor, IMPase cell inh, ALOX12 inhib, HPGD block)
C(=C\c1nc(-c2ccccc2)oc1Nc1ccc2ccccc2c1)/c1ccccc1	none (no result: PNC inhibitor, IMPase cell inh)
Cc1nn(C)c(C(=O)NNC(=S)NCc2ccco2)c1Br	ALDH1A1 block inconclusive (no result: PNC inhibitor, IMPase cell inh, ALOX12 inhib, HPGD block)
Cn1c(=O)c(-c2ccc(Cl)cc2)nc2cnc(Oc3cccc(Cl)c3)nc21	IMPase Li cell 13µM (no result: PNC inhibitor, IMPase cell inh, ALOX12 inhib, HPGD block)
O=C(c1ccc(Br)o1)N1CCN(C/C=C/c2ccccc2)CC1	IMPase cell inh inconclusive
Cc1ccc(N2C(=O)CC(NCC3CCCO3)C2=O)cc1 (centres undefined)	ALDH1A1 block 20µM (no result: PNC inhibitor, IMPase cell inh, ALOX12 inhib, HPGD block)
Cc1ccc(-c2csc3ncnc(N4CCN(C(=O)c5ccccc5)CC4)c23)cc1	PNC inhibitor inconclusive, ALDH1A1 block 12.6µM
O=C1C=C(c2ccccc2)C(=O)N1Nc1ccccc1	ALDH1A1 block 22µM, ALOX12 inhib inconclusive, HPGD block inconclusive
Nn1c(C2COc3ccccc3O2)n[nH]c1=S (centres undefined)	ALDH1A1 block 4.47µM (no result: PNC inhibitor, IMPase cell inh, IMPase Li cell, ALOX12 inhib, HPGD block)
CSc1nc(-c2ccc(Cl)cc2Cl)[nH]c(=O)c1C#N	PNC inhibitor inconclusive, HPGD block 2.5µM (no result: IMPase cell inh)
Nc1n[nH]c(=S)n1-c1ccc(Cl)cc1	ALDH1A1 block 1.6µM (no result: PNC inhibitor, IMPase cell inh, IMPase Li cell, ALOX12 inhib, HPGD block)
Cn1c(=O)c2c(nc(N/N=C\c3ccccc3C(=O)O)n2C)n(C)c1=O	none (no result: PNC inhibitor, IMPase cell inh)
N#Cc1c(NC(=O)COC(=O)c2ccc(F)cc2)sc2c1CCC2	none
CC(C)c1ccc(C(=O)NCCCN(C)C)cc1	PNC inhibitor inconclusive, HPGD block 14.1µM (no result: IMPase cell inh)
COC(=O)NC(CC(C)=O)c1ccccc1 (centres undefined)	none (no result: PNC inhibitor, IMPase cell inh, IMPase Li cell, ALOX12 inhib, HPGD block)
Cn1c2ccccc2c2c(C(=O)N3CCN(c4cccc(C(F)(F)F)c4)CC3)cn(C3CCCCC3)c(=O)c21	none (no result: PNC inhibitor, ALDH1A1 block, IMPase Li cell, ALOX12 inhib, HPGD block)
Cc1ccc(S(=O)(=O)N2CCC(C(=O)O)(c3ccccc3)CC2)cc1	none (no result: PNC inhibitor, IMPase cell inh)
CCn1c(SCC(=O)c2c(N)n(C)c(=O)n(C)c2=O)nnc1-c1ccccc1	none (no result: IMPase cell inh)
COc1cc2[nH]c(=S)n(C3CCCC3)c(=O)c2cc1OC	ALDH1A1 block inconclusive
CC1=C(C(=O)Nc2ccc(C)cc2)C(c2cccs2)NC(=S)N1 (centres undefined)	ALDH1A1 block inconclusive (no result: IMPase cell inh)
O=C(Oc1csc(=S)n1C(=O)c1ccccc1)c1ccccc1	ALDH1A1 block 3.2µM, HPGD block 4.5µM
COC(=O)N[C@H](c1ccccc1)C(C(C)=O)C(=O)OC (some centres undefined)	none (no result: PNC inhibitor, IMPase cell inh)
Cc1ccc(Cn2nnc3c(=O)[nH]c(C4CCN(S(=O)(=O)c5ccc(F)cc5)CC4)nc32)cc1	none
